These results are taken from ChEMBL document CHEMBL4513216, “Probing the Open Global Health Chemical Diversity Library for Multistage-Active Starting Points for Next-Generation Antimalarials” (ACS Infect Dis, 2020).

The whole screen tested about 69,000 compounds, of which about 8,600 (12%) showed an effect of 50% or more. Only a selection was taken, and strong results are over-represented in it overall.

The experiment relates to Plasmodium berghei. Kind of experiment: Screen against P. berghei liver stage (PbLuc), transformed with Luciferase, at 10uM. It is filed as functional, HepG2. The following applies: tested at 10 uM.
Turning to `Cc1nnc(CN2CCC(c3nc4cc(Cl)ccc4o3)CC2)n1C`, the INHIBITION is recorded as -0.275%. As for `Cc1nc(CNCc2ccc(N3CCN(C)CC3)nc2)cs1`, the figure is 29.1%; as for `CC(C)c1nc2c(n1C)CCN(Cc1cccc(C(N)=O)c1)C2`, 34%. As for `CC(C)CN1CCC(NC(C)c2ccccc2-n2cccn2)CC1` (stereo unspecified), the figure is 89.1%; as for `CC1CN(c2ccc(NC(=O)Cn3cccn3)cc2)CCO1` (stereo unspecified), 16.5%. As for `COC[C@H]1CC[C@@H]2[C@@H](CCN2Cc2ccco2)O1`, the figure is -6.39%; as for `CCOC1CCN(CCc2nc(-c3cccc(Cl)c3)no2)CC1`, 46.3%; as for `NC(=O)c1ccc(NC2CCOC3(CCCC3)C2)nn1` (stereo unspecified), 7.18%. In the case of `Cc1ccc(C(CC(=O)O)NC(=O)CCc2cccs2)cc1` (stereo unspecified), the INHIBITION is recorded as 31%. On to `Cc1cc(CN2CCN(C(=O)NCc3ccc(C)s3)CC2)on1`, for which the INHIBITION stood at -24.2%. Under `CC1CCN(c2nc3cn(-c4ccc5c(c4)OCO5)c(=O)c-3c[nH]2)CC1` stands 23.5%; under `CN(C)c1ncc(-c2cccc(C(N)=O)c2)c(C2CNCCO2)n1` (stereo unspecified), 17.3%; under `Cc1cc(-c2cnn(CCNC(=O)CCn3cccn3)c2C2CC2)on1`, -1.85%.

Take `CC(Cn1cccn1)NCc1nc(-c2ccccc2Cl)no1` (stereo unspecified): the INHIBITION amounted to 25.1%.

Take `Cc1nc(CN2CCCC(N(C)CCc3cccs3)C2)no1` (stereo unspecified): the INHIBITION is given as 3.47%. For `CCS(=O)(=O)N1CCCC(c2ccnc(N(C)C)c2)C1` (stereo unspecified), the INHIBITION is 0.301%.

On to `COc1cc(C(=O)N(CCC#N)Cc2ccccn2)cc(OC)c1C`, for which the INHIBITION is recorded as 7.9%. Under `CC(C)N1CCCC(C(=O)N(C)CCCc2cnn(C)c2)C1` (stereo unspecified) stands 51%; under `Cc1ncccc1Oc1cncc(C2CCCN2Cc2cncn2C)n1` (stereo unspecified), 32.8%; under `CNC(=O)c1cccc(CCNS(C)(=O)=O)c1`, 21.3%. Under `Cn1nc(C2CCCN(C(=O)Cc3ccsc3)C2)c2nccnc21` (stereo unspecified) stands 48.3%. Under `COc1cc(N2C[C@@H]3COC[C@]3(COc3ccccn3)C2)ncn1` stands -6.3%; under `Cc1ccc(C)c(C(O)CN(C)Cc2nnc3ccccn23)c1` (stereo unspecified), 23.3%.

Take `Cc1nn(C)c(N(C)C)c1CNCc1ccnc(N2CCCCC2)c1`: the INHIBITION is recorded as -56.7%. As for `O=C(NC1CCC1)[C@H]1C[C@H]2CN(S(=O)(=O)c3ccccc3)C[C@@H]1O2`, the figure is 51.2%; as for `O=C(c1ccoc1)N1CC[C@H]2C[C@@H](c3nnc(C4CC4)o3)O[C@@H]2C1`, 35.8%; as for `Cc1nc(C)n(CC2CCCCN2c2ncnc3ccsc23)n1` (stereo unspecified), 27.8%. As for `CS(=O)(=O)N1Cc2nccn2CC(CNC(=O)c2cccnc2)C1` (stereo unspecified), the figure is 2.79%. Under `O=C(CC1CC1)NCc1cn2c(n1)CN(C(=O)c1cccnc1)CC2` stands -5.69%; under `COCCNC(=O)c1cc(S(=O)(=O)N2CCCCC2)cs1`, -4.86%. As to `O=C(N1CCOCC1)[C@@]12CCO[C@@H]1CCN(Cc1cccc(F)c1)C2`, the INHIBITION came out at 95.1%. As for `COCCOc1nc(-c2ccccc2Cl)no1`, the figure is 14.9%; as for `Cc1ccsc1C(=O)N1CC2CC1(C(=O)NCC1CC1)C2`, 23.5%. As for `Cc1cc(C)n(CC2CCCN2C(=O)c2ccc3c(c2)OCO3)n1` (stereo unspecified), the figure is 52.1%. Under `Cc1occc1C(=O)N1CCOCC2(CCN(Cc3nccs3)C2)C1` (stereo unspecified) stands 18.5%; under `Cc1nn(C)cc1C(=O)N1C[C@@H]2CC[C@H]1CN(S(=O)(=O)N(C)C)C2`, -109%; under `CC(=O)Nn1ccc2c(nnc3c(-c4ccc(F)cc4)cnn32)c1=O`, 58.5%. Take `O=C(NCCN1CCCC1)c1ccc2c(-c3nccs3)noc2c1`: the INHIBITION is given as 28.2%. As for `COc1ccc(NC(C)c2nnnn2-c2ccccc2)cc1F` (stereo unspecified), the figure is 54.3%; as for `Cc1csc(N2CCN(Cc3nccn3C)CC2C)n1` (stereo unspecified), 30%; as for `CNC(=O)Cc1n[nH]c(-c2cncc(Br)c2)n1`, -6.61%. Under `O=C(NCc1ccccc1)N1C[C@@H]2C[C@H](C(=O)N3CCCC3)[C@H](C1)O2` stands 15.3%; under `CCC[C@H]1CN(Cc2ccc(N(C)C)nc2)C[C@@H]1NC(=O)CO`, 42.1%; under `CN(Cc1n[nH]c2c1CCC2)C(=O)c1cc(-c2cccn2C)n[nH]1`, -7.53%. Under `CCS(=O)(=O)N1CC[C@]2(C[C@@H](OCC3CC3)CO2)C1` stands 15.1%; under `CN1CCN(Cc2nnc(C3CCN(C4CCCCC4)CC3)n2C)CC1`, -10.9%; under `O=C(C[S+]([O-])Cc1c(Cl)cccc1Cl)N1CCc2sccc2C1` (stereo unspecified), 50.5%. `CC(C)CC(=O)N1CCC2(CC1)OC(C(N)=O)Cn1ccnc12` (stereo unspecified): the INHIBITION was found to be 7.7%.

For `NC(=O)c1ccc(CN2C(=O)C3(CCNCC3)Nc3ccccc32)cc1`, the INHIBITION came to 67%. Under `O=C1CCCCCN1CCc1nc(-c2cccnn2)no1` stands 9.04%; under `CS(=O)(=O)NCc1cnc2n1CCN(Cc1ccsc1)CC2`, 30.1%.
